From the supplement of paper PMC6555819

Legend:
Test in all cases: PBM binding z-score (relative to random genomic background probes); higher = stronger binding; sequences stand for … in GC…GCGATTGACAGCGTAGAATGAAGG
[1] = tested on: FXR:RXRa (NR concentration 270 nM, RXRa partner concentration 90 nM)
In short: (§1)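 Custom Agilent 4×180K protein-binding microarrays carried double-stranded probes. Their 34-nt variable regions held direct-repeat seeds, single-nucleotide variants, half-site ablations and random human genomic background sequences. Arrays were incubated 1 h with ligand-free nuclear receptor dimers in PBS pH 7.4, 2% milk, 0.02% Triton X-100, 1 mM DTT, 0.2 mg/mL BSA and 0.4 mg/ml salmon testes DNA. Antibodies against each partner (one per run) detected binding, and scanned fluorescence was regression-normalized. Binding z-scores use random background probes as reference.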

[2] = tested on: LXRa:RXRa (NR concentration 270 nM, RXRa partner concentration 90 nM)
In short: as §1

[3] = tested on: LXRa homodimer (NR concentration 270 nM)
In short: as §1

[4] = tested on: LXRb:RXRa (NR concentration 270 nM, RXRa partner concentration 90 nM)
In short: as §1

[5] = tested on: LXRb homodimer (NR concentration 270 nM)
In short: as §1

[6] = tested on: PPARa:RXRa (NR concentration 270 nM, RXRa partner concentration 90 nM)
In short: as §1

[7] = tested on: PPARg:RXRa (NR concentration 180 nM, RXRa partner concentration 90 nM)
In short: as §1

[8] = tested on: PPARg:RXRa 270nM:90nM, anti-RXR (NR concentration 270 nM, RXRa partner concentration 90 nM)
In short: as §1

[9] = tested on: PPARg:RXRa 30nM:10nM, anti-RXR (NR concentration 30 nM, RXRa partner concentration 10 nM)
In short: as §1

[10] = tested on: PPARg:RXRa 90nM:30nM, anti-RXR (NR concentration 90 nM, RXRa partner concentration 30 nM)
In short: as §1

[11] = tested on: PPARg:RXRa DBDmut IVT, anti-RXR (DBD mutation: RXRa K156A/R161A, NR concentration 270 nM, RXRa partner concentration 90 nM)
In short: as §1

[12] = tested on: PPARg:RXRa IVT, anti-PPARg (NR concentration 270 nM, RXRa partner concentration 90 nM)
In short: as §1

[13] = tested on: PPARg DBDmut:RXRa IVT, anti-PPARg (DBD mutation: PPARg1 K132A/R137A, NR concentration 270 nM, RXRa partner concentration 90 nM)
In short: as §1

[14] = tested on: PPARg DBDmut IVT, anti-PPARg (DBD mutation: PPARg1 K132A/R137A, NR concentration 270 nM)
In short: as §1

[15] = tested on: PPARg homodimer (NR concentration 180 nM)
In short: as §1

[16] = tested on: PXR:RXRa (NR concentration 270 nM, RXRa partner concentration 90 nM)
In short: as §1

[17] = tested on: PXR homodimer (NR concentration 270 nM)
In short: as §1

[18] = tested on: RARa:RXR (NR concentration 270 nM, RXRa partner concentration 90 nM)
In short: as §1

[19] = tested on: RARa homodimer (NR concentration 270 nM)
In short: as §1

[20] = tested on: RARb:RXRa (NR concentration 270 nM, RXRa partner concentration 90 nM)
In short: as §1

Sequence | PBM binding z-score [1] | PBM binding z-score [2] | PBM binding z-score [3] | PBM binding z-score [4] | PBM binding z-score [5] | PBM binding z-score [6] | PBM binding z-score [7] | PBM binding z-score [8] | PBM binding z-score [9] | PBM binding z-score [10] | PBM binding z-score [11] | PBM binding z-score [12] | PBM binding z-score [13] | PBM binding z-score [14] | PBM binding z-score [15] | PBM binding z-score [16] | PBM binding z-score [17] | PBM binding z-score [18] | PBM binding z-score [19] | PBM binding z-score [20]
ACTATTAGTTGTGACGAGGGCAACCGATAGGTTG | -0.101 | -0.0626 | -0.0175 | -0.0591 | -0.181 | 0.388 | 0.623 | 0.256 | -0.152 | 0.259 | 0.298 | 0.518 | 0.938 | 1.19 | 0.35 | 0.597 | -0.0621 | 0.536 | 0.293 | 1.06
CCTAGCAGGCCAGGGTCACTCTAGCATTTCGCTT | 1.58 | 1.43 | -0.629 | 1.71 | -0.953 | 2.59 | 0.377 | 1.19 | -0.703 | -0.00564 | 0.274 | 0.7 | -1.19 | -1.73 | 0.937 | 2.39 | -0.295 | 3.03 | -0.305 | 2.52
CCTGCTAGGTCATGGTCAGCTACTCTACAGTATG | 3.3 | 2.34 | 0.256 | 1.42 | -0.441 | 3.16 | 2.56 | 2.72 | 0.637 | 1.67 | 4.23 | 3.88 | 0.29 | 0.349 | 1.41 | 0.866 | -0.32 | 2.09 | -0.0662 | 4.04
ATCTTTAGGTAACAAGTTCAGTGAAAGAGAGGAC | 1.21 | 1.09 | 0.889 | 1.08 | 1.44 | 1.41 | 0.762 | 1.44 | 0.49 | 0.949 | 2.13 | 1.75 | 1.64 | 1.45 | 1.33 | 1.95 | 1.87 | 1.32 | 1.15 | 1.85
CTCGAAAGGTCGGTTGAGGTTAGTATACGGATAA | 3.06 | 2.88 | 0.205 | 1.97 | 0.0146 | 2.81 | 0.316 | 1.21 | 0.186 | 0.845 | -0.0127 | 0.923 | 0.234 | -0.683 | 1.47 | 4.96 | 0.435 | 3.04 | 0.202 | 3.06
TCCAGCAGGCCAGAGGGTCACTCAAGAGGTACGG | 0.97 | 1.16 | -0.45 | 1.18 | -1.14 | 2.23 | 0.983 | 1.87 | 1.59 | 1.79 | 0.933 | 0.217 | -0.437 | -1.27 | 0.577 | 1.45 | -0.376 | 2.3 | -0.207 | 2.2
CCGACTGGGGCAAAGGATACCATACTCAGTACGA | -0.424 | -0.501 | -0.0956 | -0.347 | -1.05 | 1.32 | 4.4 | 5.19 | 3.28 | 5.31 | 3.85 | 3.35 | -0.00815 | -0.219 | 0.339 | -0.407 | -0.363 | -0.246 | -0.215 | 0.425
AGAATGAGGTTACCAAAGATTAGGGAAACGCTTG | 1.75 | 4.54 | -0.368 | 1.72 | -0.268 | 3.31 | 2.43 | 2.72 | 1.12 | 1.93 | 4.05 | 3.59 | 1.65 | 0.534 | 0.398 | 1.15 | -0.168 | 1.88 | 0.039 | 2.06
TGAATGAGGGTAAAGATCAGGGAACGTGGCGTCG | 0.332 | 0.35 | -0.456 | -0.0766 | 0.875 | 2.98 | 4.39 | 5.94 | 4.5 | 6.32 | 2.27 | 3.04 | 0.811 | 1.2 | 1.24 | -0.131 | -0.487 | 0.239 | 0.383 | 0.817
